# Test results from PubChem BioAssay AID1159580 (chemical genetic matrix, 2015).
# About 2,000 (36%) of roughly 5,500 compounds were called active. About 18% were inconclusive and are not listed. This is one part of the list. A number with no mark means an inactive call. Rule as the data show it: active = normalized growth mostly below about 0.91 (no sharp cut-off); inconclusive = no clear call, values can overlap the other calls; inactive = mostly above about 0.92.
# Test: chemical genetic growth profiling, strain panel (AID 1159580);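 also: tested at 20 µM; growth read once vehicle control cultures reached saturation at 30 °C; 1 = growth at the plate median or of vehicle wells; lower values mean less growth of the strain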
# Settings: growth OD
# [1] = S. cerevisiae deletion strains, locus YAL013W, strain DEP1, active compounds read low
# [2] = S. cerevisiae deletion strains, locus YGR078C, strain PAC10, active compounds read low
# [3] = S. cerevisiae deletion strains, locus YMR263W, strain SAP30, active compounds read low
# [4] = S. cerevisiae deletion strains, locus YMR307W, strain GAS1, active compounds read low
# [5] = S. cerevisiae deletion strains, locus YNL153C, strain GIM3, active compounds read low
# [6] = S. cerevisiae deletion strains, locus YBR229C, strain ROT2, active compounds read low
# [7] = S. cerevisiae deletion strains, locus YDL101C, strain DUN1, active compounds read low
# [8] = S. cerevisiae deletion strains, locus YDL134C, strain PPH21, active compounds read low
# [9] = S. cerevisiae deletion strains, locus YDR150W, strain NUM1, active compounds read low
# [10] = S. cerevisiae deletion strains, locus YEL061C, strain CIN8, active compounds read low
# [11] = S. cerevisiae deletion strains, locus YHR030C, strain SLT2, active compounds read low
# [12] = S. cerevisiae deletion strains, locus YHR087W, strain rtc3, active compounds read low
# [13] = S. cerevisiae deletion strains, locus YJR043C, strain POL32, active compounds read low
# [14] = S. cerevisiae deletion strains, locus YJR075W, strain HOC1, active compounds read low
# [15] = S. cerevisiae deletion strains, locus YKL190W, strain CNB1, active compounds read low
# [16] = S. cerevisiae deletion strains, locus YLR039C, strain RIC1, active compounds read low
# [17] = S. cerevisiae deletion strains, locus YLR058C, strain SHM2 (second series), active compounds read low
# [18] = S. cerevisiae deletion strains, locus YLR085C, strain ARP6, active compounds read low
# [19] = S. cerevisiae deletion strains, locus YLR262C, strain YPT6, active compounds read low
# [20] = S. cerevisiae deletion strains, locus YML094W, strain GIM5, active compounds read low
# [21] = S. cerevisiae deletion strains, locus YMR219W, strain ESC1, active compounds read low
# [22] = S. cerevisiae deletion strains, locus YNL298W, strain CLA4 (second series), active compounds read low
# [23] = S. cerevisiae deletion strains, locus YNL322C, strain KRE1, active compounds read low
# [24] = S. cerevisiae deletion strains, locus YNR030W, strain Alg12, active compounds read low
# [25] = S. cerevisiae deletion strains, locus YPL055C, strain LGE1, active compounds read low
# [26] = S. cerevisiae deletion strains, locus YPL241C, strain CIN2, active compounds read low
# [27] = S. cerevisiae deletion strains, locus YPR135W, strain CTF4, active compounds read low
# [28] = S. cerevisiae strains, strain wild type, active compounds read low
# [29] = S. cerevisiae deletion strains, locus YHR079C, strain IRE1, active compounds read low
# [30] = S. cerevisiae deletion strains, locus YJL095W, strain BCK1, active compounds read low
# [31] = S. cerevisiae deletion strains, locus YJR066W, strain TOR1, active compounds read low
# [32] = S. cerevisiae deletion strains, locus YLR113W, strain HOG1, active compounds read low
# [33] = S. cerevisiae deletion strains, locus YNL183C, strain NPR1, active compounds read low
# [34] = S. cerevisiae deletion strains, locus YOR231W, strain MKK1, active compounds read low
# [35] = S. cerevisiae deletion strains, locus YPL256C, strain CLN2, active compounds read low
compound,measurement,setting,value
Nc1nc(Cl)nc2c1ncn2[C@@H]1O[C@H](CO)[C@H](O)C1O (stereo partly drawn),normalized growth,[1],1.01
same,normalized growth,"S. cerevisiae deletion strains, locus YAL040C, strain CLN3, active compounds read low",1.02
same,normalized growth,"S. cerevisiae deletion strains, locus YER002W, strain NOP16, active compounds read low",0.991
same,normalized growth,[2],1.01
same,normalized growth,[3],1.01
same,normalized growth,[4],1
same,normalized growth,[5],1.04
same,normalized growth,"S. cerevisiae deletion strains, locus YNL175C, strain NOP13, active compounds read low",0.996
same,normalized growth,"S. cerevisiae deletion strains, locus YNL197C, strain WHI3, active compounds read low",0.979
same,normalized growth,"S. cerevisiae deletion strains, locus YNL224C, strain SQS1, active compounds read low",1
same,normalized growth,"S. cerevisiae deletion strains, locus YOR083W, strain WHI5 (second series), active compounds read low",1.02
FC(F)(F)Oc1ccc(-c2noc(CSc3ccc(Br)cc3)n2)cc1,normalized growth,[1],1.02
same,normalized growth,[6],1.01
same,normalized growth,[7],0.967
same,normalized growth,[8],0.999
same,normalized growth,[9],1
same,normalized growth,[10],0.974
same,normalized growth,[2],1
same,normalized growth,[11],0.69 (active)
same,normalized growth,[12],1.01
same,normalized growth,[13],0.992
same,normalized growth,[14],0.978
same,normalized growth,[15],0.989
same,normalized growth,[16],1.05
same,normalized growth,[17],0.997
same,normalized growth,[18],0.905
same,normalized growth,[19],1
same,normalized growth,[20],0.99
same,normalized growth,[21],1
same,normalized growth,[3],0.997
same,normalized growth,[4],0.75
same,normalized growth,[5],1
same,normalized growth,[22],0.969
same,normalized growth,[23],0.996
same,normalized growth,[24],0.958
same,normalized growth,[25],1.04
same,normalized growth,[26],0.966
same,normalized growth,[27],1.1
same,normalized growth,[28],0.985
CC(=O)OCC1=C(C(=O)O)N2C(=O)[C@@H](N)C2SC1 (stereo partly drawn),normalized growth,[11],1.06
same,normalized growth,[29],1.07
same,normalized growth,[30],1.07
same,normalized growth,[31],0.976
same,normalized growth,[32],1.05
same,normalized growth,[33],0.983
same,normalized growth,[34],1.07
same,normalized growth,[35],1.07
C[C@H]1CC2C3CCC4=CC(=O)C=C[C@]4(C)[C@@]3(F)[C@@H](O)C[C@]2(C)[C@@]1(O)C(=O)COP(=O)(O)O (stereo partly drawn),normalized growth,[11],1.07
same,normalized growth,[29],1.08
same,normalized growth,[30],1.03
same,normalized growth,[31],0.971
same,normalized growth,[32],1.03
same,normalized growth,[33],0.983
same,normalized growth,[34],1.08
same,normalized growth,[35],1.09
O=C(O)COCC(=O)N1CCc2c([nH]c3ccccc23)C1C(F)(F)F (stereo not drawn),normalized growth,[1],1.01
same,normalized growth,[6],0.998
same,normalized growth,[7],1.02
same,normalized growth,[8],1.01
same,normalized growth,[9],0.949
same,normalized growth,[10],1.01
same,normalized growth,[2],1.03
same,normalized growth,[11],1.06
same,normalized growth,[12],1.01
same,normalized growth,[13],1.02
same,normalized growth,[14],1.06
same,normalized growth,[15],1.03
same,normalized growth,[16],1.03
same,normalized growth,[17],1.02
same,normalized growth,[18],1.33 [resistant] (active)
same,normalized growth,[19],0.998
same,normalized growth,[20],1.04
same,normalized growth,[21],1
same,normalized growth,[3],0.954
same,normalized growth,[4],1.24
same,normalized growth,[5],1.01
same,normalized growth,[22],1.05
same,normalized growth,[23],1.02
same,normalized growth,[24],1.06
same,normalized growth,[25],0.961
same,normalized growth,[26],1.07
same,normalized growth,[27],1.05
same,normalized growth,[28],1.02
